Values without a mark were called inactive. This is one part of the list. Activity calls are given as the source filed them. Unless noted, no stated cut-off is given here; in the data, active means inhibition above about 25%; inactive means the rest.
Legend:
[1] = target: Nuclear receptor coactivator 1 (Homo sapiens) (UniProt Q15788); assay: NCOA1 GAL4-fusion reporter inhibition – cell-based, luminescence, quadruplicate, confirmation (AID 588820;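 active means mean inhibition above 46.68%, the untreated control wells mean plus 3 SD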;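 further: 0% = DMSO wells and 100% = gossypol 36 µM treated wells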); details: HEK293 GAL4-SRC1 luciferase reporter, at 3.6 µM, active compounds read high
Nuclear receptor coactivator 1 (Homo sapiens), sequence (Q15788 whole entry, looked up, the tested form may be a part): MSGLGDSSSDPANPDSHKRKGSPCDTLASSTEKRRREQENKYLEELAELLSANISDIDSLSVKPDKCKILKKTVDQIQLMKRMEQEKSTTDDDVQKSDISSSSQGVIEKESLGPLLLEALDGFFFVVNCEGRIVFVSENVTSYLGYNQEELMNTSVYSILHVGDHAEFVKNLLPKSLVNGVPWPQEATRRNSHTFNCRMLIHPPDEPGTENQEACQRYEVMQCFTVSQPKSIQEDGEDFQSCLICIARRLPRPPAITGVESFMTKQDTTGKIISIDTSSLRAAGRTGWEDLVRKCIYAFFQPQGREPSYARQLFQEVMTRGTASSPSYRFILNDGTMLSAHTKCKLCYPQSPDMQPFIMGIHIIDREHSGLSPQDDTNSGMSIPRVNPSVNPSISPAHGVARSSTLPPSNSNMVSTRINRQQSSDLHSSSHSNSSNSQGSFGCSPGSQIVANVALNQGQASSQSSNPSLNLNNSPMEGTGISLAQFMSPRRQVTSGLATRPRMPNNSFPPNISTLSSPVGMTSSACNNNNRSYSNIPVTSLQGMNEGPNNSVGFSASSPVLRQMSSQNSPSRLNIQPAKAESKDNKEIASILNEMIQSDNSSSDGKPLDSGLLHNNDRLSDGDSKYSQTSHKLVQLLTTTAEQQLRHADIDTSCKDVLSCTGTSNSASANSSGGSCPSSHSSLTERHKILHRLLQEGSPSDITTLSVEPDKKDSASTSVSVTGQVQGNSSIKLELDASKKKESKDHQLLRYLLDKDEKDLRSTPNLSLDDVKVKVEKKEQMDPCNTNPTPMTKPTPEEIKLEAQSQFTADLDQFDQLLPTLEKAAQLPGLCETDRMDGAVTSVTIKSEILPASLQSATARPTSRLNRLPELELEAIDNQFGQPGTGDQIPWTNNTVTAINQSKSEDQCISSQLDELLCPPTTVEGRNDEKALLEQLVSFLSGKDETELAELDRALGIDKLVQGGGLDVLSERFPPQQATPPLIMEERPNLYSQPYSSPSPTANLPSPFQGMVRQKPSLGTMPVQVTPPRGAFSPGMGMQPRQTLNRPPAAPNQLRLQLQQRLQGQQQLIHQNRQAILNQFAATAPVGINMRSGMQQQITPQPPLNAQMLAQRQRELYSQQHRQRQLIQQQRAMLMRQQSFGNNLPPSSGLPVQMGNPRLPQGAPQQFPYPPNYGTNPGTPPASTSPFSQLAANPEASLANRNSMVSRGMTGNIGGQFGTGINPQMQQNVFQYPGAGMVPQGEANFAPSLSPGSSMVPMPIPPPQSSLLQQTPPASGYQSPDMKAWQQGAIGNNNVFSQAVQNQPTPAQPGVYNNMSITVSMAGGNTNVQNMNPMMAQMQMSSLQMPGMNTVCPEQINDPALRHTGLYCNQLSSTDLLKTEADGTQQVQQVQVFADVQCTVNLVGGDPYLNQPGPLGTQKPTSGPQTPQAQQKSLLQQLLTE

[2] = repression of VP16-driven luciferase reporter – cell-based, luminescence, high throughput, counter-screen for SRC1 inhibitor project (AID 588824); details: cell-based VP16 transactivation luciferase luminescence; at 3.6 µM; active compounds read high
[3] = system: transactivating tegument protein VP16 (Human herpesvirus 1); assay: compounds suppressing VP16-driven luciferase signal – cell-based, luminescence, single concentration, counter-screen for SRC2 inhibitor project (AID 652007; in the data active means inhibition above about 36%); details: cell-based VP16 transactivation luciferase reporter, at 8.9 µM, active compounds read high
[4] = target: Nuclear receptor coactivator 2 (Homo sapiens) (UniProt Q15596); assay: inhibition of GAL4-SRC2 driven luciferase expression – cell-based, luminescence, HEK293, triplicate, confirmation (AID 652008;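 active means mean inhibition above 46.5%, the solvent-only control mean plus 3 SD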;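 further: 0% = DMSO-treated cells and 100% = Gossypol at 36 µM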); details: HEK293 GAL4-SRC2 luciferase reporter, at 8.9 µM, active compounds read high
Nuclear receptor coactivator 2 (Homo sapiens), sequence (Q15596 whole entry, looked up, the tested form may be a part): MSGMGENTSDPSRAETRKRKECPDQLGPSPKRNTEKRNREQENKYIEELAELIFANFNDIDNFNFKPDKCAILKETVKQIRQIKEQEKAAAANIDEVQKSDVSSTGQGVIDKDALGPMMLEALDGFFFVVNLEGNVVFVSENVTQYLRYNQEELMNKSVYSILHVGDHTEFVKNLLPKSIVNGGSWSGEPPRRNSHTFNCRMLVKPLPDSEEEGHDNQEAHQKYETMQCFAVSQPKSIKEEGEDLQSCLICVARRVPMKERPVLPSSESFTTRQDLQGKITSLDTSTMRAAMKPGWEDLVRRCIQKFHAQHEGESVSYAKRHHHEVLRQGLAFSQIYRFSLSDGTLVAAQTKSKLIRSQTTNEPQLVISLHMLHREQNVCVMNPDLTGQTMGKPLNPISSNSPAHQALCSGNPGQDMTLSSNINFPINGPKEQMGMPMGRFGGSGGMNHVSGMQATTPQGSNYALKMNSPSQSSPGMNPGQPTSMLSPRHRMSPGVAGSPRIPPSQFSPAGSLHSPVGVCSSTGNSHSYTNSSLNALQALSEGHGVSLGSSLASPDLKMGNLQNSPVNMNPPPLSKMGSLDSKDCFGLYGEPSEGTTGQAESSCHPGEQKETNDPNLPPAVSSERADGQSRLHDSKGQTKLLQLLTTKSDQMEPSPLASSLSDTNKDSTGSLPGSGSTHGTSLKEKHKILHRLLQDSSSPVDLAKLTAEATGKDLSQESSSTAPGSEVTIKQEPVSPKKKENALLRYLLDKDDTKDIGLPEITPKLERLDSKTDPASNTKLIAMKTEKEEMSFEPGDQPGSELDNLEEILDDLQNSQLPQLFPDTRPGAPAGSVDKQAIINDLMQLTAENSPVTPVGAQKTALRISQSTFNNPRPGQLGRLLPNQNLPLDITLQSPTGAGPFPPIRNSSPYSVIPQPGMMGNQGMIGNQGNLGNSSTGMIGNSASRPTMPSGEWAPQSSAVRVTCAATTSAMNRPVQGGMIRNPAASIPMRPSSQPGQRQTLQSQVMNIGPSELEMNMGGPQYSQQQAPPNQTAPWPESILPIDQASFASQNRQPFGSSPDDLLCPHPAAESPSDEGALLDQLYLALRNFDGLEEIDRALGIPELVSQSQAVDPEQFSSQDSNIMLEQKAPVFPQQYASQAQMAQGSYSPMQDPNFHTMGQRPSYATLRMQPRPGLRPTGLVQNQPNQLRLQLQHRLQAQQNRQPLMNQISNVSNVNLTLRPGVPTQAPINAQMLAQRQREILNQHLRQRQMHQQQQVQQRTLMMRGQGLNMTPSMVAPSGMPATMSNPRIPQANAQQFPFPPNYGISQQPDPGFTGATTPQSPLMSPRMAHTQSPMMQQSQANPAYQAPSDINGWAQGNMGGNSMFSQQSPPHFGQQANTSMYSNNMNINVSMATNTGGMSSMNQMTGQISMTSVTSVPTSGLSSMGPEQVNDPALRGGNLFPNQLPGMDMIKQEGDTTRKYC

[5] = StAR promoter reporter inhibitors, counter-screen for LRH-1 inverse agonist project, cell-based, luminescence, high throughput (AID 651611; in the data active means inhibition above about 28%); details: StAR promoter luciferase reporter counterscreen, at 3.6 µM, active compounds read high
[6] = target: Nuclear receptor subfamily 5 group A member 2 (Homo sapiens) (UniProt O00482); assay: NR5A2 activity suppression in reporter cells – cell-based, luminescence, confirmation (AID 651613; in the data active means inhibition above about 42%;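 further: HEK293T cells co-transfected with LRH-1 and StAR promoter luciferase reporter; 0% = vehicle wells and 100% = parental cells lacking receptor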); details: cell-based LRH-1 luciferase reporter, inverse agonism; at 3.6 µM; active compounds read high
Nuclear receptor subfamily 5 group A member 2 (Homo sapiens), sequence (O00482 whole entry, looked up): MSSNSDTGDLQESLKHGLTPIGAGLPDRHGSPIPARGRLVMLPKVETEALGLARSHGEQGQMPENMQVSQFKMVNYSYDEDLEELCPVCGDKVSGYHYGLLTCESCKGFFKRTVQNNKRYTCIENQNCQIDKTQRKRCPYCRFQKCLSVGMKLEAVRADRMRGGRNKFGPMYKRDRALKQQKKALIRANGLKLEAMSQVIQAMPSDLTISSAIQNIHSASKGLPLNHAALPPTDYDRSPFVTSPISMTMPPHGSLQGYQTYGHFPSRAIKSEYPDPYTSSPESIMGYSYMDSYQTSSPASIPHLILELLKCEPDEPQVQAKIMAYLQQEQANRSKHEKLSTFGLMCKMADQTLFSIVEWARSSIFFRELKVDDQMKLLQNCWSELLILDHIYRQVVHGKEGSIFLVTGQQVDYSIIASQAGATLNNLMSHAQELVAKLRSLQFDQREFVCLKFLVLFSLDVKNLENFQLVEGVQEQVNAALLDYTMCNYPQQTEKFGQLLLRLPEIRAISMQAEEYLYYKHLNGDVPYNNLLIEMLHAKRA

[7] = target: Steroidogenic factor 1 (Homo sapiens) (UniProt Q13285); assay: inverse agonism at SF1 nuclear receptor – cell-based, luminescence, high throughput, counter-screen for LRH-1 inverse agonist project (AID 651614; in the data active means inhibition above about 44%;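 further: cells cotransfected with StAR promoter reporter and SF1 expression vector; 0% = vehicle on cells with receptor and 100% = vehicle on cells lacking receptor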); details: cell-based SF1 luciferase reporter, at 3.6 µM, active compounds read high
Steroidogenic factor 1 (Homo sapiens), sequence (Q13285 whole entry, looked up, the tested form may be a part): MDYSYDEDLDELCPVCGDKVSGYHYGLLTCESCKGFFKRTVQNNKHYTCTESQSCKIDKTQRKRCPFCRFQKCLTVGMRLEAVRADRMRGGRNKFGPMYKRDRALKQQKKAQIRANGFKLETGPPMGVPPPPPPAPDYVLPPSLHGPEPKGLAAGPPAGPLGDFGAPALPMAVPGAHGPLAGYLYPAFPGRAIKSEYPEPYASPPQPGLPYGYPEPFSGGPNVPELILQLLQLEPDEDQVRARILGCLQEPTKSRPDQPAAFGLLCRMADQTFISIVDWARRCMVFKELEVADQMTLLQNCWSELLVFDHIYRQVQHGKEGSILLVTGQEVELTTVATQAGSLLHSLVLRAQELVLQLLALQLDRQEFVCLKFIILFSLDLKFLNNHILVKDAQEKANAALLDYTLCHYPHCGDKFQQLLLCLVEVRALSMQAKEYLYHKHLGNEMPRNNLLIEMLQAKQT

[8] = compounds suppressing VP16-driven luciferase signal – cell-based, luminescence, high throughput, counter-screen for LRH-1 inverse agonist project (AID 651615; in the data active means inhibition above about 33%); details: Gal4-VP16 luciferase reporter cells, at 3.6 µM, active compounds read high
[9] = reduced OD of V66 E. coli with T4 gene 2 phage – absorbance, RecBCD inhibitor project, confirmation (AID 651982;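 active means mean inhibition over triplicates exceeding the hit threshold derived in the original primary screen, cut at about 11% in these data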); details: E. coli V66 + T4 2- phage, growth OD; at 11.9 µM; active compounds read high
[10] = bacterial growth inhibition – absorbance, high throughput, counter-screen for RecBCD inhibitor project (AID 651983; in the data active means inhibition above about 20%;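 further: E. coli strain V66 grown with compound alone and no phage infection; 0% = bacteria with DMSO vehicle only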); details: E. coli viability, absorbance (OD) growth; at 11.9 µM; active compounds read high
[11] = reduced optical density, T4-challenged addAB+ bacteria – absorbance, E. coli V3065, T4 phage, counter-screen for RecBCD inhibitor project, confirmation (AID 651984;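 active means mean inhibition above the solvent-only control wells' mean plus 3 SD, cut at about 22% in these data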;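 further: higher means less bacterial growth from phage killing when AddAB is blocked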); details: E. coli expressing H. pylori AddAB + T4 phage, OD growth; at 11.9 µM; active compounds read high; gene 2 mutant T4, recBCD-deleted host

With Cc1ccc(C(=O)c2cccc(N)c2)cc1C the inhibition [1] was -41.2%, the inhibition [2] was 3.5% and the inhibition [3] was 58% (active). For the same molecule, the inhibition [4] was 76.3% (active).
For COc1ccc(S(=O)(=O)N2CCOCC2)cc1NC(=O)CCNC(=O)c1ccc(Br)cc1, the inhibition [1] was 64.3% (active), the inhibition [2] was 61.1% (active) and the inhibition [5] was 90.4% (active). For the same molecule, the inhibition [6] was 100% (active), the inhibition [7] was 95% (active) and the inhibition [8] was 67.4% (active). The inhibition [3] was 2.56% and the inhibition [4] was 44.6%.
With Cc1ncc(CO)c(/C=N/Nc2ccc(C(F)(F)F)cn2)c1O the inhibition [1] was 11.6%, the inhibition [2] was 18.7% and the inhibition [5] was 71.1% (active). The inhibition [6] was 84% (active), the inhibition [7] was 70.5% (active) and the inhibition [8] was 65.7% (active). The inhibition [3] was 8.88% and the inhibition [4] was 38.8%.
In the case of Cc1cc(NC2CCCC2)n2ncc(-c3ccccc3)c2n1, the inhibition [1] is reported as -78.1%, the inhibition [2] is reported as -34.6% and the inhibition [3] is reported as -46.2%. It also gave an inhibition [4] of 36.5%.
Cc1ccc(OCC(=O)NC(=S)Nc2ccccn2)c(Br)c1 showed an inhibition [1] of -49%, an inhibition [2] of -39.2% and an inhibition [3] of 20.5%. For the same molecule, the inhibition [4] was 37.7%.
In the case of O=C(Nc1ccc2c(c1)OCCO2)C(c1cc2ccccc2o1)N1CCN(c2ccc(F)cc2)CC1 (stereo not given), the inhibition [1] is reported as 3.86%, the inhibition [2] is reported as -2.84% and the inhibition [3] is reported as -43.1%. For the same molecule, the inhibition [4] was 28.6%.
In the case of COc1ccc(-c2noc(CCCCC(=O)N3CCN(c4cc(C)ccc4C)CC3)n2)cc1, the inhibition [1] is reported as -26%, the inhibition [2] is reported as 32.4% (active) and the inhibition [3] is reported as 29.6%. For the same molecule, the inhibition [4] was 48.2% (active).
With NC(=S)NN=Cc1ccc(OC(=O)COc2cc(Cl)c(Cl)cc2Cl)cn1 the inhibition [1] was 23.4%, the inhibition [2] was 18.9% and the inhibition [9] was 1.21%. For the same molecule, the inhibition [10] was 5.2% and the inhibition [11] was 23.4% (active).
For COCCNC(=O)c1c[nH]c2ccc(S(=O)(=O)N3CCc4ccccc43)cc2c1=O, the inhibition [1] was 43.8%, the inhibition [2] was 29.5% (active) and the inhibition [3] was 20.1%. It also gave an inhibition [4] of 33.5%.
For Fc1ccc(NC(=S)N2CCCN(c3ccc(C(F)(F)F)cn3)CC2)c(F)c1, the inhibition [1] was -32.2%, the inhibition [2] was 36.5% (active) and the inhibition [5] was 26.6%. The inhibition [6] was 57.6% (active), the inhibition [7] was 57.8% (active) and the inhibition [8] was 51.6% (active).
Molecule CN(C)S(=O)(=O)N1CCC(Oc2cccc(C(=O)NC3CCCCC3)c2)CC1 has an inhibition [1] of -42%, an inhibition [2] of 22% and an inhibition [3] of 4.19%. For the same molecule, the inhibition [4] was 13.4%.
Cc1nc2sc(C(N)=O)c(N)c2c(C)c1CC(=O)c1ccccc1 showed an inhibition [1] of 35.5%, an inhibition [2] of 5.05% and an inhibition [3] of -52.2%. The inhibition [4] was 19.1%.
Molecule CCN(C(=O)c1cc(S(=O)(=O)N2CCCCC2)c[nH]1)c1ccc(OC)cc1 has an inhibition [1] of 28.1%, an inhibition [2] of 22.5% and an inhibition [3] of 8.33%. The inhibition [4] was 25.9%.
For C=C1C(=O)C23C(O)C1CCC2C12COC3(O)C(O)C1C(C)(C)CCC2O (stereo not given), the inhibition [1] was -16%, the inhibition [2] was -9.14% and the inhibition [3] was 2.43%. The inhibition [4] was 25.9%.
With Cc1ccc(C(=O)C(C(=O)/C=C/c2ccccc2)=C2SCCCS2)cc1 the inhibition [1] was 44.4%, the inhibition [2] was 34.3% (active) and the inhibition [5] was 30.6% (active). For the same molecule, the inhibition [6] was 54.2% (active), the inhibition [7] was 47.2% (active) and the inhibition [8] was 44.5% (active). The inhibition [3] was 42.6% (active) and the inhibition [4] was 56% (active).
For CCOC(=O)C1CCN(C(=O)c2ccc(OCC(=O)Nc3cccc(C(F)(F)F)c3)c(OC)c2)CC1, the inhibition [1] was 4.29%, the inhibition [2] was 35.4% (active) and the inhibition [3] was 24.1%. For the same molecule, the inhibition [4] was 45.3%.
For O=[N+]([O-])c1ccc2c(c1)-c1ccccc1C2=NO, the inhibition [1] was 21.4%, the inhibition [2] was 9.81% and the inhibition [3] was 12.1%. The inhibition [4] was 13.5%.
Molecule Cc1noc(/C=C/c2ccco2)c1S(=O)(=O)N1CCC(C(=O)Nc2ccc(Cl)cn2)CC1 has an inhibition [1] of 16.8%, an inhibition [2] of 24.4% and an inhibition [3] of 17.2%. It also gave an inhibition [4] of 24.2%.
CC1CCN(c2ccc(-c3cccc(NC(=O)C(F)(F)F)c3)nn2)CC1 showed an inhibition [1] of -55.7%, an inhibition [2] of -29.6% and an inhibition [3] of -9.14%. For the same molecule, the inhibition [4] was 60% (active).
Work on CCOC(=O)c1c(C)cc2c(CO)n[nH]c(=O)c2c1C yielded an inhibition [1] of 11.6%, an inhibition [2] of 23.1% and an inhibition [3] of -8.56%. It also gave an inhibition [4] of 34.9%.
Molecule Cc1ccc(Oc2ccc(C(=O)NCc3ccncc3)cc2)cc1 has an inhibition [1] of 2.24%, an inhibition [2] of 23.4% and an inhibition [5] of 10.2%. The inhibition [6] was 76.8% (active), the inhibition [7] was 67.9% (active) and the inhibition [8] was 52.9% (active). The inhibition [3] was 7.11% and the inhibition [4] was 21.1%.
Work on O=S(=O)(Nc1ccc2c(c1)OCCO2)c1cccc2nsnc12 yielded an inhibition [1] of 7.42%, an inhibition [2] of -8.28% and an inhibition [3] of -9.03%. For the same molecule, the inhibition [4] was 44%.
Cn1nnnc1Sc1ncnc2scc(-c3ccc4c(c3)OCO4)c12 showed an inhibition [1] of 0.44%, an inhibition [2] of 3.16% and an inhibition [3] of 0.45%. The inhibition [4] was 21.4%.
With O=C1CCC2S/C(=C/Nc3ccc(C(F)(F)F)cc3)C(=O)N12 (stereo not given) the inhibition [1] was 15.1%, the inhibition [2] was 6.56% and the inhibition [3] was 3.33%. For the same molecule, the inhibition [4] was 66.4% (active).

Reference: PubChem BioAssay
